This is part of a sample that, as a whole, favours compounds with a hit. Of some 83,000 tested, about 20% had one in any assay.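 Activity criterion: percent growth below 10, measured after cells in 96-well plates were exposed to a single compound concentration for 48 hours.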
Key:
Experiment in all cases: NCI-60 one-dose screen, 48 h (100 = growth as untreated, 0 = no growth, -100 = all killed)
NCI-H226 lung = conditions: 10 µM unless noted
MALME-3M melanoma = conditions: 10 µM unless noted
RXF 393 renal = conditions: 10 µM unless noted
SF-295 CNS = conditions: 10 µM unless noted
UACC-257 melanoma = conditions: 10 µM unless noted
M14 melanoma = conditions: 10 µM unless noted
PC-3 prostate = conditions: 10 µM unless noted
SK-MEL-5 melanoma = conditions: 10 µM unless noted
LOX IMVI melanoma = conditions: 10 µM unless noted
CAKI-1 renal = conditions: 10 µM unless noted
A498 renal = conditions: 10 µM unless noted
CCRF-CEM leukemia = conditions: 10 µM unless noted
MOLT-4 leukemia = conditions: 10 µM
RPMI-8226 leukemia = conditions: 10 µM unless noted
OVCAR-8 ovarian = conditions: 10 µM unless noted
OVCAR-3 ovarian = conditions: 10 µM unless noted
HS 578T breast = conditions: 10 µM unless noted
BT-549 breast = conditions: 10 µM
HCC-2998 colon = conditions: 10 µM unless noted
HCT-116 colon = conditions: 10 µM unless noted

Measured: growth

CC1COC(=O)C1 (configuration not stated)
inactive: NCI-H226 lung 96.7% | MALME-3M melanoma 98.2% | RXF 393 renal 103% | SF-295 CNS 99.8% | UACC-257 melanoma 104% | M14 melanoma 102% | PC-3 prostate 102% | SK-MEL-5 melanoma 99.6% | LOX IMVI melanoma 100% | CAKI-1 renal 96.1% | A498 renal 89.2% | CCRF-CEM leukemia 95.4% | MOLT-4 leukemia 102% | RPMI-8226 leukemia 110% | OVCAR-8 ovarian 104% | OVCAR-3 ovarian 107% | HS 578T breast 99.2% | BT-549 breast 102% | HCC-2998 colon 98.6%

Cc1ccc(C(=O)C2CN(C)CCC2(O)c2ccc(C)cc2)cc1 (configuration not stated)
inactive: NCI-H226 lung 113% | MALME-3M melanoma 120% | RXF 393 renal 128% | SF-295 CNS 111% | UACC-257 melanoma 104% | PC-3 prostate 108% | SK-MEL-5 melanoma 114% | LOX IMVI melanoma 98.9% | CAKI-1 renal 93.7% | A498 renal 94% | CCRF-CEM leukemia 106% | MOLT-4 leukemia 103% | RPMI-8226 leukemia 99.9% | OVCAR-8 ovarian 107% | OVCAR-3 ovarian 119% | HS 578T breast 97% | HCT-116 colon 107% | HCC-2998 colon 98.3%

CNC(=O)O/N=C(/C)c1ccc(Cl)cc1
inactive: NCI-H226 lung 92.1% | MALME-3M melanoma 101% | RXF 393 renal 110% | SF-295 CNS 101% | UACC-257 melanoma 104% | M14 melanoma 98.7% | PC-3 prostate 91.8% | SK-MEL-5 melanoma 101% | LOX IMVI melanoma 106% | CAKI-1 renal 98.2% | A498 renal 92.2% | CCRF-CEM leukemia 96.3% | MOLT-4 leukemia 93.9% | RPMI-8226 leukemia 96.3% | OVCAR-8 ovarian 102% | OVCAR-3 ovarian 114% | HS 578T breast 137% | BT-549 breast 91.1% | HCT-116 colon 99.9% | HCC-2998 colon 105%
